Marburg entry inh – Marburg virus entry inhibition; Marburg virus pseudotyped entry inhibition, cell reporter; Potency, µM (doses to about 37.8 µM), for inactives: at the highest dose activity change, negative = inhibition, actives largely listed as inhibitors; actives 1.8% (n = 300,000); calls by dose curve; tested in HEK293 cells
VACV mCherry inh – inhibitors of vaccinia virus infection (mCherry reporter signal); Vaccinia virus mCherry reporter infection, fluorescence; Potency, µM (highest dose often 36.5 µM), inactives show at the highest dose activity change, negative = inhibition, actives largely listed as inhibitors; actives 0.63% (n = 310,000); AID 720579; calls by dose curve; tested in A549 cells; further: nearly all actives have a fitted effect of over 35% in size
LASV entry inh – Lassa virus entry inhibition; Lassa virus pseudotype entry inhibition, cell reporter; Potency, µM (doses to about 37.9 µM), without a hit: at the top dose activity change, negative = inhibition, hits mostly inhibitors; actives 1.2% (n = 300,000); calls by dose curve; tested in HEK293 cells; further: nearly all actives have a fitted effect of over 50% in size
FMDV inh – blocks foot and mouth disease virus; FMDV antiviral cell-based qHTS; Potency, µM (highest dose often 57.9 µM), for inactives: at the highest dose activity change, negative = inhibition, most hits filed as inhibitors; actives 1.2% (n = 410,000); calls by dose curve; tested in HEK293T cells; further: read-out not given here; nearly all actives have a fitted effect of over 45% in size
VACV Venus inh – inhibitors of vaccinia virus (Venus reporter); AID 720580; Vaccinia virus Venus reporter expression, fluorescence; actives 0.46% (n = 330,000); Potency, µM (doses to about 36.5 µM), inactives show top-dose activity change, negative = inhibition, hits mostly inhibitors; calls by dose curve; tested in A549 cells; further: nearly all actives have a fitted effect of over 30% in size
HCV inhibitor – inhibitors of hepatitis C virus infection. Huh7.5.1 HCVcc-Cre infection, luciferase reporter, 44 h. actives 3.4% (n = 340,000). Potency, µM (titrated, usually from 41.8 µM), without a hit: at the top dose activity change, negative = inhibition, usual class: inhibitors; active means well fitted inhibition curve with a large enough effect; inconclusive means small, poorly fitted or top-dose-only effect, or another doubt; inactive means no such curve, though single readings can be large or run the other way
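Antiviral activity was scored by luciferase reporter output from cells infected with HCVcc-Cre (~0.5 moi) in presence of compound, 44 h infection period, cells seeded 1,000/well 4 h prior.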
* marks the source's active call; other numbers are inactive results; i = inactive; ? = inconclusive; · = not tested or not shown; ! = a repeat was not active; [ ] = dose if it differs, or a comment. Hits are enriched below; roughly 5.3% of the tested compounds scored in any of these assays. On the % scale 0 is the no-effect control and ±100 the full control effect; potency means the concentration at half of the fitted maximal effect.

SMILES | Marburg entry inh | VACV mCherry inh | LASV entry inh | FMDV inh | VACV Venus inh | HCV inhibitor
CCC(=O)n1nc(NCc2ccc(OC)c(OC)c2)nc1NCc1ccc(OC)c(OC)c1 | -7% | · | -2% | 18µM* | ? | ?
NC(N)=N/N=C/c1c(Cl)cccc1Cl | 11µM* | -19% | ? | -18% | -12% | -25%
COc1ccc(-c2nc3ccc(N4CCCC4)cc3c(=O)[nH]2)cc1OC | -33% | ? | ? | -26% | -24% | 10µM*
COc1ccc2nc(N=Nc3ccc(N(C)C)cc3)sc2c1 | ? | -13% | ? | 13µM* | -14% | 4%
Cc1cc(C)c(S(=O)(=O)NCC(c2ccc(N(C)C)cc2)N2CCc3ccccc32)c(C)c1 (centres undefined) | · | -24% | 12%[46.1 µM] | 1% | -25% | ·
O=C(COC(=O)c1ccc(Br)o1)Nc1nc2ccccc2s1 | 14% | · | 5% | 0% | · | 0%
Cc1ccc2c(c1)c(N=NC(N)=S)c(O)n2Cc1ccccc1 | ? | 0.89µM* | -14% | -6% | 1µM* | 0%
CCOc1ccccc1C(=O)N1CCC(c2nc3ccccc3o2)CC1 | -23%[46.1 µM] | 3% | -11%[46.1 µM] | -22% | -6% | ·
O=C(CCc1nc(-c2ccccc2)no1)NCc1ccccc1CN1CCOCC1 | · | · | · | -2% | · | 10%
Nc1ccc(C(=O)Nc2ccc(OC(F)(F)C(F)F)c(NC(=O)c3ccc(N)cc3)c2)cc1 | -1% | ? | -14% | 57% | -25% | 6.3µM*
CC(=O)Nc1ccc(NC(=O)c2ccc(CN3CCc4ccccc4C3)cc2)cc1 | ? | i | 11% | -17% | -7% | -5%
CC12C=C(C=Cc3ccccc3)C(C)(C1)C(c1ccccc1)CC2=O (centres undefined) | -4%[14.2 µM] | · | · | · | · | ·
CCc1ccccc1NC(=O)CN(C)C(=O)Cn1ncc(Cl)c(Cl)c1=O | ? | ? | ? | 35µM* | ? | 2.8µM*
Cc1ccc(C)n1Cc1ccc(C(=O)O)cc1 | 9.2µM* | · | -4% | 3% | · | 19%
Cc1cc(NC(=O)C(C)(C)Oc2ccc(Cl)cc2)cc(-c2nc3ncccc3o2)c1O | 3%[46.1 µM] | -8% | 10%[46.1 µM] | -10% | -4% | ·
Cc1cccc(C(=O)Nc2sc3c(c2C(=O)O)CCC3)c1 | · | · | · | ? | · | -14%
COc1ccc(CN2CCN(C(=O)c3ccc(S(=O)(=O)N4CCCCCC4)cc3)CC2)cc1 | -5% | -4% | ? | 20µM* | -15% | ?
CC1CN(CC(O)COc2ccc(C#N)cc2)CCN1CC(O)COc1ccc(C#N)cc1 (centres undefined) | ? | 0% | · | ? | 0% | ?
Cc1cc(/C=C2\SC(=S)N(C)C2=O)c(C)n1-c1ccc(O)cc1 | · | ? | · | 0.89µM* | -18% | 11µM*
CCC(C)n1c(=S)[nH]c2c(sc3ccc([N+](=O)[O-])cc32)c1=O (centres undefined) | -7% | -11% | 0% | 35µM* | -6% | ?
Cc1cc2ccccc2c[n+]1CC(=O)c1ccc(F)cc1 | · | -12% | · | · | 0% | ·
CCOC(=O)c1sc(NC(=O)CSc2nnc(-c3ccco3)n2CC)c(C(=O)OCC)c1C | ? | i | -13% | · | 0% | 10µM*!
Cc1cccc(-n2c(-c3ccco3)nc3c(cnn3-c3ccc(F)cc3)c2=O)c1 | 4%[46.1 µM] | -25% | -31%[46.1 µM] | 0% | -7% | ·
C=CC1=C2C=C(C3CC3)N(C3CCCC3)C=C2C(=O)C(C)(OC(=O)c2ccco2)C1=O (centres undefined) | 21%[14.2 µM] | · | · | · | · | ·
Cc1cc(Nc2cccc([N+](=O)[O-])c2)c2ccccc2n1 | -1%[46.1 µM] | ? | 10% | ? | ? | -29%
SMILES | Marburg entry inh | VACV mCherry inh | LASV entry inh | FMDV inh | VACV Venus inh | HCV inhibitor
O=C(NCc1ccccc1)c1nc(S(=O)(=O)Cc2ccc(F)cc2)ncc1Cl | ? | -12%[7.34 µM] | ? | 32µM* | -14%[7.34 µM] | ·
CCc1cc(C(=O)OC)c(NC(=O)c2ccoc2C)s1 | · | · | · | -24% | · | 10µM*
CC(=O)N1CCC[C@H]1C(=O)NCC1Cc2cc(F)cc(-c3ccc(F)c(C)c3)c2O1 (some centres undefined) | · | -14% | · | 2% | -2% | ·
CCn1nc(C)c(CNC(=O)c2cc(COc3ccccc3SC)on2)c1C | 27%[46.1 µM] | -13% | -20%[46.1 µM] | ? | -10% | 13µM*
COCCNC(=S)N1CCc2cc(OC)c(OC)cc2C1COc1ccc(C(C)C)cc1 (centres undefined) | 13µM* | -23% | ? | -26% | -24% | ?
COC(=O)C1=CN(C(C)C)C=C(C(=O)OC)C1c1cc(Br)c(OC)c(OC)c1 | ? | · | 4.1µM* | ? | · | -4%
Cc1ccccc1NC(=O)c1ccccc1OCC(=O)Nc1ccc(Br)cc1 | · | -12% | · | · | -24% | ·
OC(c1cccnc1)c1ccc2c(c1)CN(Cc1cccc3c1OCO3)CCO2 (centres undefined) | · | -1% | · | 0% | -10% | ·
CN1C(=O)C2(N=c3ccccc3=N2)c2ccccc21 | ? | 3% | 9% | 5% | 5% | 11µM*
O=C(COC(=O)c1cccc2c1C(=O)c1ccccc1C2=O)NC1CCCCC1 | ? | -28% | ? | ? | ? | ?
CCOc1ccc(Nc2ccnc3cc(Cl)ccc23)cc1 | · | · | · | -16% | · | -28%
S=c1nc[nH]c2c1ncn2C1CCCO1 (centres undefined) | ? | 11µM* | ? | -13% | ? | 12%
CCCC(=O)OCCNc1cc(SCc2ccco2)c2nonc2c1[N+](=O)[O-] | ? | 10µM* | ? | 0% | ? | 9%
CN(c1ccc(OCC(=O)Nc2ccc3[nH]c(=O)[nH]c3c2)cc1)S(=O)(=O)c1ccc(Cl)cc1 | ? | · | 23µM* | -8% | · | -7%
[O-]C(=C(C(=S)Nc1cccc2ccccc12)[n+]1cccc(CO)c1)c1ccc(Cl)s1 | 2% | i | 14% | -3% | 12% | 7.9µM*
COC(=O)c1ccc(OCC(O)CN2CCc3cc(OC)c(OC)cc3C2c2ccccc2)cc1 (centres undefined) | ? | ? | ? | ? | -13% | 7.9µM*
COc1ccc(C(=O)N/N=C(\c2ccccc2)c2ccccn2)cc1 | 9.2µM* | 2.2µM* | ? | -33% | ? | 2.8µM*
CCCNC(=O)OC[C@H]1O[C@H](CCO/N=C(\C)CCN2CCCCc3nc(C)c(C)cc32)C=C[C@@H]1Oc1ccc(OC)cc1 | -26%[14.2 µM] | · | · | · | · | ·
O=C(Nc1ccccc1)Nc1cc(Cl)cc(Cl)c1 | ? | · | ? | -29% | 11µM* | ?
CS(=O)(=O)N1CCc2cc(C(=O)Nc3ccc(O)cc3)ccc21 | ? | 2% | 0% | 10% | 4% | -13%
COc1ccc2c(c1)O[C@H](c1ccc3c(c1)OCO3)[C@@H](OC(=O)NCCOc1ccccc1)C2=O | 5%[14.2 µM] | · | · | · | · | ·
COC(=O)N/N=C/c1cc(N=Nc2ccccc2Cl)ccc1O | · | -5%[7.34 µM] | · | -8% | -18%[7.34 µM] | ?
COc1ccc(OCc2cc(/C=N\NC(=O)c3ccccc3)ccc2OC)cc1 | ? | -6% | ? | 9% | -12% | ?
CC1(C)Cc2ccccc2C(/C(=N/O)C(N)=O)=N1 | 3% | -1% | 28% | -26% | -11% | -6%

From PubChem BioAssay
